Experimental data taken from PubChem BioAssay (NCI).
This is part of a sample that, as a whole, favours compounds with a hit. Of some 83,000 tested, about 20% had one in any assay.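 Plates (96-well) were seeded with cells, treated with compound at one concentration, and incubated for 48 hours before percent growth was determined.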 The source made the active and inactive calls. The calls were made as follows: active = growth percent below 10; inactive = the rest.

What follows are compounds tested on HL-60(TB) leukemia (assay: NCI-60 one-dose screen, 48 h (100 = growth as untreated, 0 = no growth, -100 = all killed)). Conditions: 10 µM unless noted.
For `COc1cccc(/C=N/NC(=O)c2ccccc2Nc2ccnc(C(F)(F)F)c2)c1O`, the growth was 34.8% (inactive).
`CN1CCn2c(c(Sc3ccc(C(=O)NO)cc3)c3ccccc32)C1=O` was tested, and the growth was -1.35% (active).
In the case of `N#Cc1c(-c2ccc(Cl)cc2)nc(N=Nc2c(O)[nH]c3ccc(Cl)cc23)nc1N1CCOCC1`, the growth is reported as 104% (inactive).
For `CC(Sc1nc2sc3c(c2c(=O)n1-c1ccc(Cl)cc1)CCCC3)C(=O)Nc1nc(-c2ccc(Br)cc2)cs1` (configuration not stated), the growth was 98.6% (inactive).
With `COc1cc(Nc2ncnc(Nc3ccc4c(n3)NC(=O)C(C)(C)O4)n2)cc(OC)c1OC` the growth was 46.8% (inactive).
`Cc1nonc1-c1ccc2c(c1)OCO2` was tested, and the growth was 86.9% (inactive).
In the case of `CC(C)=CCc1cc(O)cc2c1OC(C=C(C)C)C1=C2C(=O)C2=C(NCCS2(=O)=O)C1=O` (configuration not stated), the growth is reported as -35.7% (active).
With `O=C(Nc1ccncc1)C(=O)c1cn(S(=O)(=O)c2ccc(Cl)cc2)c2ccccc12` the growth was 18.3% (inactive).
For `C=C1C(=O)O[C@H]2[C@H]1CC/C(COC(=O)NCc1ccc(Cn3c(=O)sn(CCCCC)c3=O)cc1)=C\CC[C@@]1(C)O[C@@H]21`, the growth was -40.4% (active).
`O=C1/C(=C/c2ccccc2)CN(C(=O)CCN2CCC(=NO)CC2)C/C1=C\c1ccccc1` was tested, and the growth was 5.03% (active).
With `CC(=O)O[C@@H]1C2CCC3C(CC[C@@]4(C)C3CC[C@@H]4C(C)N(C)C)[C@@]2(C)CC[C@@H]1NC(=O)C=C(C)C` (some centres not stated) the growth was -58.8% (active).
In the case of `N#Cc1cnn2c(-c3ccc(Cl)cc3)nc(NCCc3ccccc3)nc12`, the growth is reported as 85.1% (inactive).
`CC(C)OC(=O)OCOP(=O)(OCOC(=O)OC(C)C)C1CCCN(O)C1=O` (configuration not stated) was tested, and the growth was 6.5% (active).
`COc1cc(OC)cc(N2CCN(C(=O)Nc3nc4cc(F)ccc4nc3OC)CC2)c1` was tested, and the growth was -17% (active).
For `NS(=O)(=O)c1ccc(C(=O)N=Nc2c(O)[nH]c3c(F)cccc23)cc1`, the growth was 102% (inactive).
With `O=S=Nc1ccc([N+](=O)[O-])cc1` the growth was 102% (inactive).
`COc1ccc(C2CC(=O)c3c(O)cc(OC4OC(COC5OC(C)C(O)C(O)C5O)C(O)C(O)C4O)cc3O2)cc1O` (configuration not stated) was tested, and the growth was 131% (inactive).
For `COC(=O)c1c2c(c(C)[n+]([O-])c1C)C(=O)C=C(NCc1ccc(OC)cc1)C2=O`, the growth was -30.5% (active).
For `Cc1nc2oc3ccccc3c(=O)c2cc1C(=O)NCc1ccccc1`, the growth was 69.5% (inactive).
In the case of `Cn1c(=O)c2nc(SCc3ccccc3)n(C)c2n(C)c1=O`, the growth is reported as 92.3% (inactive).
With `Cc1ccc(-c2nc(C#N)c(S(=O)(=O)N(C)CCO)o2)cc1` the growth was -18.1% (active).
In the case of `COC1=CC(c2ccc[nH]2)=N/C1=C\c1[nH]c(C)c(C(=O)CCCCC(=O)NC(C)(C)C)c1C`, the growth is reported as 3.43% (active).
`COc1ccc(CCN2CCC(Nc3nc4ccccc4n3Cc3ccc(F)cc3)CC2)cc1` was tested, and the growth was -53.5% (active).
In the case of `Cc1cc(C)c(S(=O)O)c(C)c1`, the growth is reported as 102% (inactive).
With `Nc1c(C(=O)Nc2cccc([N+](=O)[O-])c2)sc2nc3c(cc12)C(O)CCC3` (configuration not stated) the growth was 9.71% (active).
In the case of `Oc1ccc(N=Cc2ccccc2)cc1`, the growth is reported as 0.519% (active).
`O=C1C=C(c2ccccc2)C(O)(c2ccccc2)C1` (configuration not stated) was tested, and the growth was 85.2% (inactive).
`O=C(CCc1nnco1)c1nc2ccc([N+](=O)[O-])cc2[nH]1` was tested, and the growth was 120% (inactive).
`COc1cccc(NC(=O)c2c(-c3ccccc3)c(-c3ccccc3)n[nH]c2=O)c1` was tested, and the growth was 95.5% (inactive).
In the case of `CCOC(=O)c1c(-c2ccc(OC)cc2)c(C#N)c2c(C#N)c(N)nn2c1N`, the growth is reported as -40.4% (active).
`CCCCCCCCCCCCCCCCCN` was tested, and the growth was 95.9% (inactive).
For `COc1nc2ccccc2cc1-c1nc2c(cnn2-c2ccc(Br)cc2)c(=O)[nH]1`, the growth was 8.57% (active).
With `C=C(C)[C@@H]1CC[C@]2(C(=O)O)CC[C@]3(C)[C@H](CC[C@@H]4[C@@]5(C)CCC(NC(=O)c6cccc(OC(C)=O)c6OC(C)=O)C(C)(C)[C@@H]5CC[C@]43C)[C@@H]12` (some centres not stated) the growth was -13.1% (active).
In the case of `O=S(=O)(O)c1ccc(N=NSc2ccc3ccccc3c2)cc1`, the growth is reported as 98.8% (inactive).
In the case of `CC1(C)NCCC[C@]2(C)[C@H]3CC=C4[C@@H]5C[C@@](C)(CO)CC[C@]5(C)CC[C@@]4(C)[C@]3(C)CC[C@@H]12`, the growth is reported as 66.3% (inactive).
For `CCc1ccc(-c2cn3ccnc3c(-c3ccc4ncn(Cc5ccccc5)c4c3)n2)cc1`, the growth was 60.4% (inactive).
For `Cc1ccc(OCC(=O)Nc2ccc(Oc3ccccc3)cc2)c([N+](=O)[O-])n1`, the growth was 69% (inactive).
